Compounds with a hit are over-represented: about 3.4% of the library has one in this group of screens.
Peg3 imprint: induces erasure of genomic imprints in mouse ES cells. mouse ES Peg3-LacZ reporter, beta-gal luminescence, 40 h. Potency, µM (titrated, usually from 60.7 µM), hits mostly activators. 0.02% of 110,000 active. AID 1948
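Each well holds 300 Peg3LacZ-Neo (maternal) female ES cells incubated 40 h at 37C, 5% CO2. LacZ is measured by BetaGlo luminescence, with AC50 and maximum efficacy derived from dose-response curves.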
p53ts 32C tox: cytotoxicity in p53ts cells at permissive temperature; H1299-p53A138V at 32C, ATP luminescence viability, 24 h; 0.93% of 130,000 active; Potency, µM (doses to about 46.1 µM), actives largely listed as cytotoxic; AID 924; note: nearly all actives have a fitted effect of over 55% in size
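H1299-p53 A138V cells (temperature-sensitive p53) exposed 24 h to up to 46 uM compound at 32C, where p53 is wild-type in conformation. Viability read as ATP luminescence and normalised to DMSO and 100 uM tamoxifen. AC50 fitted with the Hill equation.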
FLuc inh: inhibitors of firefly luciferase; purified firefly luciferase, luminescence, 8 min; Potency, µM (highest dose often 57.1 µM), usual class: inhibitors; AID 411; 2.2% of 72,000 active; P08659; note: nearly all actives have a fitted effect of over 40% in size
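qHTS concentration-response profiling: light output of P. pyralis luciferase with luciferin and 10 uM ATP, imidazole buffer pH 7.2. Read by luminescence after 8-min room-temperature incubation.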
Tau filament bind: tau filament binding; recombinant tau filaments, thioflavin S fluorescence, 15 h; filaments grown with octadecylsulfate alongside compound; Potency, µM (highest dose often 57.1 µM); 2% of 71,000 active;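 note: actives lower thioflavin S fluorescence by blocking filaments or displacing dye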
Target sequence (P10636 whole entry, looked up): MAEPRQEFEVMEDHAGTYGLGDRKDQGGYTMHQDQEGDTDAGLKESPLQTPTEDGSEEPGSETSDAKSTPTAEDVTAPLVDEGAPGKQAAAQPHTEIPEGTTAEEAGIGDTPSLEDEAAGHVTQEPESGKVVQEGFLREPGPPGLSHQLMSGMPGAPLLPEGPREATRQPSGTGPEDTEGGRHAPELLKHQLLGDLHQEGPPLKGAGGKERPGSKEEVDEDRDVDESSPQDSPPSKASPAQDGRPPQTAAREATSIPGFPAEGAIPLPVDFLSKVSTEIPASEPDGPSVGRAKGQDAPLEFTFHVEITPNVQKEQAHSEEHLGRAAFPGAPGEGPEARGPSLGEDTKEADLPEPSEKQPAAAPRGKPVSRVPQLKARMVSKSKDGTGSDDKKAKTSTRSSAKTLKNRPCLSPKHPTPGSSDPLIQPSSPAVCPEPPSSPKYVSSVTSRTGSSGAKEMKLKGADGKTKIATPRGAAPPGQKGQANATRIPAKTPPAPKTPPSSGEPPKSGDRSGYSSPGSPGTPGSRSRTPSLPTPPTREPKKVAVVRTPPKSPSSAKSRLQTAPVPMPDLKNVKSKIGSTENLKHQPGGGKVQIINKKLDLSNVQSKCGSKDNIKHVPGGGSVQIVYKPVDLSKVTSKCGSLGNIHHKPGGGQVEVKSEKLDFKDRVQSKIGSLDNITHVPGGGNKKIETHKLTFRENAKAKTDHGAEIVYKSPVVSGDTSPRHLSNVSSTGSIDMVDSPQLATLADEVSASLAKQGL
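Tau 2 uM in ThS buffer dispensed; compound added; 60 uM ODS added (finals 1 uM tau, 30 uM ODS); 15 h 37 C; fluor ex450/em510.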
p53ts 39C tox: p53ts cell cytotoxicity, nonpermissive temperature. AID 902. H1299-p53A138V viability at 39C, ATP luminescence, 24 h. 1.5% of 130,000 active. Potency, µM (titrated, usually from 46.1 µM), hits mostly cytotoxic; note: nearly all actives have a fitted effect of over 55% in size
Numbers stand for hits; – = inactive; ? = inconclusive; · = no result given; ! = a repeat was not active; [ ] = another dose, or the depositor's remark. Calls come from the whole dose curve; as a rule, active = well fitted curve in the direction sought with a large enough effect; inconclusive = small, poorly fitted or top-dose-only effect, or another doubt; inactive = no such curve, though single readings can be large; an effect the other way counts as inactive or inconclusive.

SMILES | Peg3 imprint | p53ts 32C tox | FLuc inh | Tau filament bind | p53ts 39C tox
O=C(CSc1oc(-c2ccccc2)nc1S(=O)(=O)c1ccc(Cl)cc1)Nc1ccc(F)cc1 | –[10.9 µM] | ? | · | · | 13µM
CN(C)c1ccc(N=O)cc1 | ? | –[1.84 µM] | · | – | ?
C=C(C)CN1CC[C@@]23c4c5ccc(O)c4O[C@H]2c2[nH]c4ccccc4c2C[C@]3(O)[C@@H]1C5 | – | ? | – | ? | 32µM
Ic1ccccc1CN[C@@H]1C2CCN(CC2)[C@H]1C(c1ccccc1)c1ccccc1 | · | ? | – | – | 20µM
O=C1C[C@H]2OCCC=C3CN4CC[C@@]56c7ccccc7N1[C@@H]5[C@H]2[C@H]3C[C@@H]46 | · | · | –[11.4 µM] | – | ·
CC[C@@]1(O)CC(O)c2c(cc3c(c2O)C(=O)c2c(O)ccc(O)c2C3=O)C1C(=O)OC (stereo not given in full) | – | ? | · | · | 13µM
CO[C@@H]1CC=C2CCN3CCC4=C(CC(=O)OC4)[C@]23C1 | · | – | – | – | –
Ic1ccccc1CNC1C2CCN(CC2)C1C(c1ccccc1)c1ccccc1 (stereo not given) | – | · | · | · | ·
CCn1cnc2c(Nc3cccc(Cl)c3)nc(N[C@@H]3CCCC[C@H]3N)nc21 | · | 10µM | – | – | 13µM
COC(=O)[C@@H]1C[C@@H]1[C@@H](NP(=O)(c1ccccc1)c1ccccc1)c1ccccc1 | · | · | · | – | ·
O=C(O)C1=CCCN(CCOC(c2ccc(C(F)(F)F)cc2)c2ccc(C(F)(F)F)cc2)C1 | – | – | – | ? | –
O=C1C=CC(=O)c2c1ccc1c2ccc2ccccc21 | – | 10µM | – | 4µM | –
Fc1ccc(C(OCCN2CCN(CCCc3ccccc3)CC2)c2ccc(F)cc2)cc1 | – | ? | – | ? | 32µM!
CCOc1ccc(NC(=O)CSc2oc(-c3ccccc3)nc2S(=O)(=O)c2ccc(Cl)cc2)cc1 | –[10.9 µM] | ? | · | · | 2µM
C=CCN1CCc2cccc3c2[C@@H]1Cc1ccc(O)c(O)c1-3 | · | ? | – | – | ?
Cc1cc2c(C(C)C)c(O)c(O)c(C=O)c2c(O)c1-c1c(C)cc2c(C(C)C)c(O)c(O)c(C=O)c2c1O | – | 20µM! | – | 1µM | 20µM
C[C@H]1C(=O)O[C@H]2CCN3CC=C(COC(=O)[C@](C)(O)[C@@]1(C)O)[C@H]23 | · | · | –[11.4 µM] | – | ·
O=c1cccc2n1C[C@H]1C[C@@H]2CN(CCO)C1 | · | · | –[11.4 µM] | – | ·
CC[C@H](CO)NC(=O)[C@@H]1C=C2c3cccc4c3c(cn4C)C[C@@H]2N(C)C1 | · | – | – | – | –
COc1cc2c(cc1O)C[C@H]1c3c(cc(O)c(OC)c3-2)CCN1C | – | – | –[11.4 µM] | 40µM! | –
Cc1c2ccncc2c(C)c2c1[nH]c1ccccc12 | – | 13µM | – | – | 13µM
O=CN1C[C@H]2C[C@@H](C1)c1cccc(=O)n1C2 | · | · | –[11.4 µM] | – | ·
CNc1ccc2oc(C[C@@H]3O[C@@]4(CC[C@H]3C)O[C@@H]([C@@H](C)C(=O)c3ccc[nH]3)[C@@H](C)C[C@H]4C)nc2c1C(=O)O | · | · | – | – | ·
O=C(O)[C@@H](O)[C@@H](O)[C@@H]1[O][Sb][O][C@@H]1CO | · | –[9.22 µM] | –[11.4 µM] | –[11.4 µM] | –[9.22 µM]
C=CCn1c(O)c(C(C)=NCc2cc(OC)cc(OC)c2)c(=O)[nH]c1=O | – | 10µM | – | – | ?
SMILES | Peg3 imprint | p53ts 32C tox | FLuc inh | Tau filament bind | p53ts 39C tox
CCCN1CCc2cc(O)cc3c2[C@H]1Cc1ccc(O)c(O)c1-3 | · | – | – | 25µM | ?
C=CCN1C[C@H](C)N([C@H](c2ccc(C(=O)N(CC)CC)cc2)c2cccc(O)c2)C[C@H]1C | – | – | – | 40µM | –
CC(C)Nc1ccc(Nc2ccccc2)cc1 | – | · | · | 16µM | ·
NC(=NCCC[C@@H](N)C(=O)O)N[N+](=O)[O-] | · | · | – | – | ·
Cc1ccc(O)cc1C | – | · | · | – | ·
C=C[C@@H]1CN2CC[C@@H]1C[C@H]2[C@H](O)c1ccnc2ccccc12 | · | · | –[11.4 µM] | ? | ·
CCCN1CCc2cccc3c2C1Cc1ccc(O)c(O)c1-3 (stereo not given) | – | · | · | · | ·
c1ccc2c(c1)[nH]c1cnccc12 | – | – | – | · | –
Nc1ccccc1C(=O)OCCOc1ccccc1 | – | – | 13µM | – | –
COc1cc(CC2C(=O)N(C)C(=O)N(C)C2=O)ccc1OCc1ccccc1 | – | – | – | – | –
CC(C)(C)c1cc(C=C(C#N)C#N)cc(C(C)(C)C)c1O | – | 10µM | – | – | –
CC(C)N[C@@H](C)Cc1ccc(I)cc1 | · | – | – | – | –
CC(=O)OCC1=C(C(=O)[O-])N2C(=O)[C@@H](NC(=O)CCC[C@@H](N)C(=O)[O-])[C@@H]2SC1.[Zn+2] | · | – | – | – | –
CCCCOc1ccc(CN2C(=O)C(=O)c3cc(C)ccc32)cc1OC | –[10.9 µM] | – | · | · | 10µM
OCCN1CCN(CCCN2c3ccccc3Sc3ccc(C(F)(F)F)cc32)CC1 | – | ? | – | – | 13µM!
CN(C)c1ccc(N=Nc2ccccc2)cc1 | – | –[1.84 µM] | · | 16µM | –
C1=C(c2c[nH]c3ccccc23)CCNC1 | – | – | – | – | –
C=C1C/C(=C\C)C(=O)O[C@@H]2CCN3CC=C(COC(=O)[C@]1(C)O)[C@H]23 | · | · | –[11.4 µM] | ? | ·
CCCCCCCC/C=C\CCCCCCCC(N)=O | – | – | – | – | 32µM
CC(=O)c1cccc(NC(=O)c2cc3c(s2)-c2c(C)cccc2OC3)c1 | –[10.9 µM] | 10µM | · | · | 5µM
Cc1ccc2ccccc2c1C | – | · | · | – | ·
CC[C@]1(O)CC(O[C@@H]2CC(N(C)C)C(O)C(C)O2)c2c(cc3c(c2O)C(=O)c2c(O)cccc2C3=O)C1C(=O)OC (stereo not given in full) | – | – | · | · | ?
C[C@@H]1[C@H]2C=C[C@@H]1[C@@H](c1c3ccc(=O)c(O)c-3oc3c(O)c(O)ccc13)[C@@H]2C(=O)O | · | –[9.22 µM] | –[11.4 µM] | ? | –[9.22 µM]
CC1=C(O)C(=O)[C@H]2O[C@@H]2C1=O | – | 16µM | – | ? | ?
CCCOc1ccc2[nH]cc(C3=CCNCC3)c2n1 | – | – | 13µM | ? | –
SMILES | Peg3 imprint | p53ts 32C tox | FLuc inh | Tau filament bind | p53ts 39C tox
O=C(O)c1cc[c]([Hg][S]c2ncnc3nc[nH]c23)cc1 | –[10.9 µM] | –[9.22 µM] | ? | –[11.4 µM] | ?
CC(C)(C)c1ccc(C(=O)Nc2ccc3nc(SCC(=O)N4CCCC4)sc3c2)cc1 | –[10.9 µM] | 13µM | · | · | 3.2µM
CSC([N-]/N=C/c1cccc(C)n1)=[S]=[Cu].CS[C@H]([S-])[N-]/N=C/c1cccc(C)n1 | · | 2µM | –[11.4 µM] | ? | ?
CC(C)[C@H](CO)Nc1nc(Nc2cccc(Cl)c2)c2ncn(C(C)C)c2n1 | – | – | – | – | –
c1ccc(CCCN2CCN(CCOC(c3ccccc3)c3ccccc3)CC2)cc1 | – | ? | – | – | 32µM
Cc1ccc(Cl)cc1Nc1nn2c(=O)c3ccc(C(=O)NCc4cccs4)cc3nc2s1 | –[10.9 µM] | 13µM | · | · | 16µM
NC(N)=Nc1ccc2[nH]c3c(c2c1)C[C@]1(O)[C@@H]2Cc4ccc(O)c5c4[C@]1(CCN2CC1CC1)[C@H]3O5 | · | 13µM | – | – | 25µM
COc1ccc2c(c1)[C@]13CCCC[C@@H]1[C@H](C2)NCC3 | · | – | – | – | –
COc1cccc(NC(=O)c2ccc3c(=O)n4nc(Nc5ccccc5OC)sc4nc3c2)c1 | –[10.9 µM] | – | · | · | ?

High-throughput results: PubChem BioAssay, National Center for Advancing Translational Sciences (NCATS)
